# Source: PubChem BioAssay (NCI)
# Compounds without any hit were thinned out: in the full panel of roughly 79,000, 15% have a hit. Values without a mark were called inactive. The source made the active and inactive calls. No stated cut-off is given here; in the data, active means growth inhibition above about 70%; inactive means the rest.
# How the values were obtained:
# [1] = NCI Yeast Anticancer Drug Screen. Data for the rad50 strain (AID 155);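 further: 0% = growth of vehicle-only cultures of the same strain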; conditions: S. cerevisiae rad50 strain growth inhibition, active compounds read high
# Outline: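 Cells are treated with compound, grown, and their growth is then scored against vehicle-only cultures of the same repair-deficient yeast strain.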
# [2] = NCI Yeast Anticancer Drug Screen. Data for the mec2-1 strain (AID 157); conditions: S. cerevisiae mec2-1 strain, active compounds read high
# Outline: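 Compounds were applied to mec2-1 yeast cells. Their growth was then compared with that of vehicle-treated cultures to give growth inhibition.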
# [3] = NCI Yeast Anticancer Drug Screen. Data for the sgs1 mgt1 strain (AID 161);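 further: 0% = growth of cultures given vehicle only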; conditions: S. cerevisiae sgs1 mgt1 strain, active compounds read high
# Outline: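 This yeast growth screen uses a strain with defined DNA-repair lesions; compound-treated growth is compared with vehicle-treated growth.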
# [4] = NCI Yeast Anticancer Drug Screen. Data for the cln2 rad14 strain (AID 165);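 further: 0% = growth equal to vehicle treated cultures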; conditions: S. cerevisiae cln2 rad14 strain, active compounds read high
# Outline: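 Strain: cln2 rad14 yeast, altered in cell cycle control and DNA damage repair. Read-out: growth inhibition vs vehicle.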
# [5] = NCI Yeast Anticancer Drug Screen. Data for the bub3 strain (AID 167); conditions: S. cerevisiae bub3 mutant strain, active compounds read high
# Outline: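 Part of a panel of yeast mutants defective in DNA damage repair or cell cycle regulation. Each strain is grown with compound, and inhibition is calculated relative to solvent-treated cultures.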
# [6] = NCI Yeast Anticancer Drug Screen. Data for the mlh1 rad18 strain (AID 175); conditions: S. cerevisiae mlh1 rad18 strain growth inhibition, active compounds read high
# Outline: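 A repair-deficient yeast strain is exposed to test compound, and growth is scored relative to vehicle-treated controls.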
# [7] = at 5.0 µM (retest, dose inferred, filed as 0.5)
# [8] = at 50.0 µM (retest, dose inferred, filed as 5.0)
Compound,"growth inhibition [1, 7]","growth inhibition [1, 8]",growth inhibition ([1]; at 50.0 µM),"growth inhibition [2, 7]","growth inhibition [2, 8]",growth inhibition ([2]; at 50.0 µM),"growth inhibition [3, 7]","growth inhibition [3, 8]",growth inhibition ([3]; at 50.0 µM),"growth inhibition [4, 7]","growth inhibition [4, 8]",growth inhibition ([4]; at 50.0 µM),"growth inhibition [5, 7]","growth inhibition [5, 8]",growth inhibition ([5]; at 50.0 µM),"growth inhibition [6, 7]","growth inhibition [6, 8]",growth inhibition ([6]; at 50.0 µM)
CC(C)c1ccc2c(c1)CC[C@H]1[C@](C)(CN)CCC[C@]21C,3%,98% (active),98.8% (active),2%,98% (active),89.2% (active),11%,99% (active),99.7% (active),3%,97% (active),91.8% (active),7%,99% (active),90% (active),-9%,98% (active),98.4% (active)
CC(c1ccccc1)C(C(=O)O)(c1ccccc1)c1ccccc1 (configuration not stated),80% (active),4%,99.4% (active),76% (active),7%,99.3% (active),61%,26%,99.7% (active),81% (active),12%,99.3% (active),76% (active),-3%,99.5% (active),84% (active),8%,99.3% (active)
C/C(=N\NC(=S)NCCCNC(=S)N/N=C(\C)c1ccccn1)c1ccccn1,8%,66%,82.5% (active),9%,75% (active),82.4% (active),10%,77% (active),86.2% (active),18%,78% (active),83.3% (active),0%,60%,83.1% (active),17%,85% (active),88.9% (active)
Nc1ncnc2c1cnn2C1CCCCC1,3%,79% (active),30.2%,-2%,46%,58.8%,0%,45%,14.9%,-1%,68%,36.3%,-2%,58%,32.7%,1%,75% (active),71.2% (active)
OC(c1cc(-c2ccc(Cl)cc2Cl)nc2ccccc12)C1CCCCN1 (configuration not stated),-6%,98% (active),98.8% (active),-4%,99% (active),72.2% (active),-5%,99% (active),99.1% (active),-3%,97% (active),64.7%,0%,99% (active),98.8% (active),-6%,99% (active),97.3% (active)
O=S(=O)(Nc1ccccc1Cl)c1ccccc1,19%,80% (active),74.8% (active),1%,88% (active),81.7% (active),4%,91% (active),78.7% (active),24%,81% (active),73.1% (active),-32%,90% (active),81.1% (active),-2%,84% (active),69.2%
C1=C(c2ccccc2)C(=Nc2ccccc2)SC1=Nc1ccccc1,52%,100% (active),99% (active),46%,100% (active),99.5% (active),32%,99% (active),99.5% (active),33%,99% (active),99.3% (active),53%,99% (active),99% (active),38%,99% (active),99.5% (active)
CCOc1ccc2c(c1)n([O-])c1cc(Br)ccc1[n+]2=O,95% (active),93% (active),22.4%,49%,85% (active),86.3% (active),72% (active),95% (active),88.2% (active),35%,90% (active),49%,33%,92% (active),78.6% (active),91% (active),93% (active),85.8% (active)
CCOC1NC(=S)N(C2CCCCC2)C1(C)C (configuration not stated),-2%,10%,10.8%,-2%,3%,1.1%,-1%,11%,11.8%,-2%,-11%,75.6% (active),-2%,-9%,-19%,-6%,1%,16.6%
